ELG1 repair inh: blocks ELG1-dependent DNA repair in HEK293T cells; HEK293T ELG1-luciferase reporter, luminescence, 16 h; DNA damage induced by 5-fluorouridine; Potency, µM (highest dose often 46.1 µM), without a hit: at the top dose activity change, negative = inhibition, actives largely listed as inhibitors; 330,000 tested, 2.3% active; AID 504467; further: potency means the concentration at half of the fitted maximal effect; nearly all actives have a fitted effect of over 55% in size
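Reporter activity after DNA damage by 5-fluorouridine is monitored. Compound-treated cells incubate 16 hr at 37 °C, then ONE-Glo is added for 30 min before luminescence reading.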
TDP1 cell noCPT: qHTS for Inhibitors of human tyrosyl-DNA phosphodiesterase 1 (TDP1): qHTS in cells in absence of CPT; DT40 Tdp1-/- hTDP1 cells, no CPT, ATP luminescence, 48 h; Potency, µM (series often up to 46.2 µM), for the others: at the top dose activity change, negative = growth inhibition, most hits filed as inhibitors; 420,000 tested, 15% active; AID 686978, 2013; further: potency means the concentration at half of the fitted maximal effect; nearly all actives have a fitted effect of over 55% in size
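Seeded 400 DT40-hTDP1 cells/well (vehicle DMSO, no 20 nM CPT); pinned compounds; ≥48 hr at 37 °C; CellTiter-Glo luminescence as viability measure.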
IL-1B inflam inh: blocks inflammasome-driven IL-1 beta release. activity change, % at 57.5 µM. 360,000 tested, 4.7% active. THP-1 LPS/ATP IL-1B secretion, AlphaLISA, 16 h; active compounds read low; in the data active means activity change below about -50%; inconclusive means mostly about -30% to -49%
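THP-1 cells pretreated 1 hr with compounds (up to 57.5 uM final), then stimulated with LPS (250 ng/mL final) plus ATP (1.25 mM final); secreted IL-1B measured by AlphaLISA after 16 hr, decreased signal indicating inhibition.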
HT1080NT lethal: kills 2HG-producing HT-1080-NT fibrosarcoma cells; HT-1080-NT fibrosarcoma viability, CellTiter-Glo ATP luminescence, 48 h; 360,000 tested, 1.6% active; Potency, µM (doses to about 46.1 µM), for the others: at the top dose activity, negative = less viability, actives largely listed as cytotoxic;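 further: NT is the 2HG producing partner of a matched IDH1 knockdown line; potency means the concentration at half of the fitted maximal effect; 0% = DMSO-treated cells and -100% = media-only wells without cells; nearly all actives have a fitted effect of over 55% in size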
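Read-out is CellTiter-Glo luminescence after 10 minutes at room temperature, following 48 hours' compound treatment of HT-1080-NT cells (750 cells/well, RPMI, 5% FBS, 37 degrees C).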
HT1080 IDH1KD tx: toxicity to HT-1080 IDH1 knockdown cells (counter line); 360,000 tested, 2% active; HT-1080 IDH1 knockdown viability, ATP luminescence, 48 h; Potency, µM (doses to about 46.1 µM), for the others: at the highest dose activity, negative = toxicity, hits mostly cytotoxic;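 further: potency means the concentration at half of the fitted maximal effect; 0% = DMSO wells and -100% = cell-free medium wells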
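Knockdown cells (IDH1KD HT-1080) received compounds 2 h after plating at 750 cells/well and were kept 48 h at 37 °C in 5% FBS RPMI. A CellTiter-Glo luminescence read gave % activity for curve fitting.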
TDP1 cell CPT: DT40-hTDP1 cell growth loss with CPT; chicken DT40 Tdp1-/-;hTDP1 cells + 20 nM CPT, ATP luminescence, 48 h; Potency, µM (series often up to 46.2 µM), without a hit: top-dose activity change, negative = growth inhibition, actives largely listed as inhibitors; 420,000 tested, 12% active; AID 686979; further: potency means the concentration at half of the fitted maximal effect; nearly all actives have a fitted effect of over 55% in size
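Chicken DT40 Tdp1-/- cells stably complemented with human TDP1 were seeded at 400 cells/well in medium containing 20 nM camptothecin, exposed to pin-transferred compounds, and grown at 37 °C for at least 48 hr. Viability was read as ATP luminescence.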
* marks the source's active call; other numbers are inactive results; [ ] = another dose, or the depositor's remark. Compounds with a hit are over-represented: about 19% of the library has one in this group of screens. Unless noted, the call rests on the fitted dose curve; in most records, active means well fitted curve in the direction sought with a large enough effect; inconclusive means small, poorly fitted or top-dose-only effect, or another doubt; inactive means no such curve, though single readings can be large; an effect the other way counts as inactive or inconclusive. Unless noted, on the % scale 0 is the no-effect control and ±100 the full control effect.

For CN(C)CC1(C)Cc2ccsc2C1O (stereo unspecified) the results were TDP1 cell noCPT 5%, IL-1B inflam inh 8, HT1080NT lethal 12%, HT1080 IDH1KD tx 14% and TDP1 cell CPT 2%.
Screening O=C1NC(=S)S/C1=C\c1ccc2ccccc2c1 returned ELG1 repair inh inconclusive, TDP1 cell noCPT 21µM*, IL-1B inflam inh -3, HT1080NT lethal 0%, HT1080 IDH1KD tx -2% and TDP1 cell CPT inconclusive.
For CC(C)C(NC(=O)c1ccc(C(C)(C)C)cc1)C(=O)NCc1ccccn1 (stereo unspecified) the results were ELG1 repair inh inconclusive, TDP1 cell noCPT inconclusive, IL-1B inflam inh -20, HT1080NT lethal 3%[9.24 µM], HT1080 IDH1KD tx 3% and TDP1 cell CPT 9.2µM*.
Screening Cc1nc2cccnc2n1C1CCN(S(=O)(=O)N(C)C)CC1 returned TDP1 cell noCPT inconclusive and TDP1 cell CPT 4%.
`COc1ccc(N=C2C(=Nc3ccc(OC)cc3)N(c3ccc(OC)cc3)C(=S)N2C)cc1` gave ELG1 repair inh -5%, TDP1 cell noCPT inconclusive, IL-1B inflam inh -13, HT1080NT lethal -19%, HT1080 IDH1KD tx inconclusive and TDP1 cell CPT inconclusive.
Screening O=S(=O)(NCC1CCCO1)c1ccc(-c2ccc(S(=O)(=O)NCC3CCCO3)cc2)cc1 (stereo unspecified) returned ELG1 repair inh -8%, TDP1 cell noCPT 1.8µM*, IL-1B inflam inh -2, HT1080NT lethal -10%, HT1080 IDH1KD tx -29% and TDP1 cell CPT 0.65µM*.
`CCOC(=O)c1ccc(NC(=O)Cc2noc3ccc(C)cc23)cc1` gave TDP1 cell noCPT inconclusive and TDP1 cell CPT 21µM*.
`COc1cc(O)c(C(CCN2CCCC2)c2ccc3c(c2)OCO3)c(OC)c1` (stereo unspecified) gave ELG1 repair inh inconclusive, TDP1 cell noCPT 23µM*, IL-1B inflam inh inconclusive, HT1080NT lethal -1%, HT1080 IDH1KD tx -7% and TDP1 cell CPT 23µM*.
For CC(C)(C)c1ccc(-n2ncc3c2CCCC3NC(=O)CCN2CCCO2)cc1 (stereo unspecified) the results were ELG1 repair inh 0%, TDP1 cell noCPT inconclusive, IL-1B inflam inh 38, HT1080NT lethal -10%, HT1080 IDH1KD tx -7% and TDP1 cell CPT 23µM*.
CCN1CCN(c2ncnc3c2oc2nc(C(C)C)c4c(c23)CCC4)CC1 was read as ELG1 repair inh 17%.
`Cc1ncccc1C(=O)N1CCCC(c2cc(C(=O)Nc3ccc(C(C)(C)C)cc3)no2)C1` (stereo unspecified) gave TDP1 cell noCPT 12µM*, IL-1B inflam inh -19, HT1080NT lethal 21µM*, HT1080 IDH1KD tx inconclusive and TDP1 cell CPT 13µM*.
Screening CCC[N+](C)(C)c1ccc(/C=C/c2ccncc2)cc1 returned TDP1 cell noCPT 0.35µM* and TDP1 cell CPT 0.35µM*.
For COCCn1c(C)cc(C(=O)COC(=O)Cc2n[nH]c(=O)c3ccccc23)c1C the results were ELG1 repair inh inconclusive, TDP1 cell noCPT 21µM*, IL-1B inflam inh -11, HT1080NT lethal 1%, HT1080 IDH1KD tx -5% and TDP1 cell CPT inconclusive.
COc1ncnc2c1oc1nc(CC(C)C)c3c(c12)CC(C)(C)OC3 was read as ELG1 repair inh inconclusive, TDP1 cell noCPT -29%, IL-1B inflam inh -12, HT1080NT lethal 0%, HT1080 IDH1KD tx -4% and TDP1 cell CPT inconclusive.
For Cc1ccc(C(C(=O)NC2CCCC2)N(C(=O)c2csnn2)c2ccccc2)o1 (stereo unspecified) the results were ELG1 repair inh 2%, TDP1 cell noCPT -1%, IL-1B inflam inh 9, HT1080NT lethal 3%, HT1080 IDH1KD tx 14% and TDP1 cell CPT 8%.
`Cc1ccc(NC(=O)c2cnc(SCC(=O)N3CCCc4ccccc43)n(C)c2=O)cc1C` gave TDP1 cell noCPT 3% and TDP1 cell CPT -5%.
For Cc1ccccc1OCCn1c(CCNC(=O)C2CCCCC2)nc2ccccc21 the results were TDP1 cell noCPT 18µM* and TDP1 cell CPT inconclusive.
Screening CN(C)S(=O)(=O)c1ccc(NC(=O)CN2CCN(C(c3ccccc3)c3ccccc3)CC2)cc1 returned ELG1 repair inh 11%, TDP1 cell noCPT 21µM*, IL-1B inflam inh 11, HT1080NT lethal -5%, HT1080 IDH1KD tx -4% and TDP1 cell CPT inconclusive.
`CC(=O)Nc1cccc(NC(=O)C(=O)NCCc2sc(-c3ccccc3)nc2C)c1` gave TDP1 cell noCPT 1.2µM* and TDP1 cell CPT 1.5µM*.
`Cc1cccc(C)c1Nc1sc(C(=O)c2ccccc2)c(N)c1S(=O)(=O)c1ccccc1` gave TDP1 cell noCPT 3.7µM* and TDP1 cell CPT 4.6µM*.
Cc1ccc(OCC(=O)O/N=C(\N)Cc2ccc(Cl)cc2)cc1 was read as ELG1 repair inh 1%, TDP1 cell noCPT 4.6µM*, IL-1B inflam inh 0, HT1080NT lethal 9%, HT1080 IDH1KD tx -10% and TDP1 cell CPT 6.5µM*.
For Cc1ccc(C)c(-n2c(-c3csc(C)c3)n[nH]c2=S)c1 the results were ELG1 repair inh 1%, TDP1 cell noCPT -17%, IL-1B inflam inh -2, HT1080NT lethal inconclusive, HT1080 IDH1KD tx 10µM* and TDP1 cell CPT -36%.
O=S(=O)(Nc1cccc(-c2ccc(N3CCCCC3)nn2)c1)c1ccc(F)cc1F was read as TDP1 cell noCPT 26µM* and TDP1 cell CPT inconclusive.
For CCOC(=O)C1C(=O)C=C(/C=C/c2ccccc2)CC1c1ccc(Cl)cc1 (stereo unspecified) the results were ELG1 repair inh 7%, TDP1 cell noCPT inconclusive, IL-1B inflam inh -26, HT1080NT lethal -4%, HT1080 IDH1KD tx -7% and TDP1 cell CPT 29µM*.
Screening O=C1CCc2cc(NS(=O)(=O)c3ccc(Cl)cc3)cc3c2N1CC3 returned ELG1 repair inh inconclusive, TDP1 cell noCPT -19%, IL-1B inflam inh 6, HT1080NT lethal -6%, HT1080 IDH1KD tx -19% and TDP1 cell CPT -5%.

Assay outcomes: PubChem BioAssay, National Center for Advancing Translational Sciences (NCATS)
